Data from PubChem BioAssay AID588342 (National Center for Advancing Translational Sciences (NCATS), 2011).
Hit rate of the full screen: of about 360,000 compounds, about 25,000 (6.9%) were called active. A call without a number means that no potency is given here. About 9% were inconclusive and are not listed. Calls follow the shape of the dose curve; as a rule, active = well fitted inhibition curve with a large enough effect; inconclusive = small, poorly fitted or top-dose-only effect; inactive = flat fitted curve, though single readings scatter. The full list was thinned out, with actives kept by preference.

target: Luciferin 4-monooxygenase (Photinus pyralis) (UniProt P08659); experiment: qHTS profiling assay for firefly luciferase inhibitor/activator using purifed enzyme and Km concentrations of substrates (counterscreen for miR-21 project); conditions: purified FLuc, luminescence inhibition; series mostly up to 57.5 µM; also: nearly all actives have a fitted effect of over 55% in size
How it was run: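 Purified P. pyralis luciferase (10nM final) with 10uM D-luciferin and 10uM ATP (Km levels) in 50mM Tris acetate pH 7.5, 10mM Mg acetate, 0.01% Tween-20, 0.05% BSA; qHTS 6-point titration, ~60 µM downward; luminescence read.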
Potency is read from the fitted curve at half-maximal effect.

Sequence of Luciferin 4-monooxygenase (Photinus pyralis) (P08659 whole entry, looked up): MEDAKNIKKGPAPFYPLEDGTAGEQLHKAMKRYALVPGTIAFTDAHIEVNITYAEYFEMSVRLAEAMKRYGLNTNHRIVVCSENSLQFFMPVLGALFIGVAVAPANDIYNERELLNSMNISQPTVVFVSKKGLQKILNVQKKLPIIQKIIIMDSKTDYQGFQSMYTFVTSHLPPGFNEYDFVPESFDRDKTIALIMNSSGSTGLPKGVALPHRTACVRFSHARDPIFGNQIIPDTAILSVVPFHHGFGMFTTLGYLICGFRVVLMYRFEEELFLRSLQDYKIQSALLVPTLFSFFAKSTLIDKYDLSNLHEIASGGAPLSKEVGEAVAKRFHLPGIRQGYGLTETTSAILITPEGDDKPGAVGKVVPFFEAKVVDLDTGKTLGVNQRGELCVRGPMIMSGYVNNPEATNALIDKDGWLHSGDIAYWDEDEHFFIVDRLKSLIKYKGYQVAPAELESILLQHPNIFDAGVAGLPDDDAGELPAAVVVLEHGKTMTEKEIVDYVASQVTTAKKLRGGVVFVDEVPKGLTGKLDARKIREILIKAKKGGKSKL

Row | SMILES | Potency
1 | CCc1ccc(NC(=O)CN2C(=O)CSC2=O)cc1 | 10.7 µM (active)
2 | CCC(=O)c1c[nH]c(C(=O)NCC2CCCO2)c1 (stereo unspecified) | inactive
3 | COc1ccc(CNC(=O)c2cc3c(=O)[nH]c4ccccc4c3s2)cc1 | inactive
4 | CCC(=O)N1CCc2cc(S(=O)(=O)NC(Cc3ccccc3)C(=O)NCc3ccccc3)ccc21 (stereo unspecified) | inactive
5 | CCOC(=O)c1cccc(NC(=O)Cn2cnc3nc4c(cc3c2=O)CCCC4)c1 | inactive
6 | CCOC(=O)c1cc(NC(=O)c2ccc(F)cc2)c(=O)n2c1oc1ccccc12 | inactive
7 | CC(=O)NC1C(Oc2ccc(C)cc2)OC2COC(c3ccco3)OC2C1O (stereo unspecified) | inactive
8 | COc1cccc(CNC(=O)COC(=O)CN2C(=O)NC3(CCCCC3C)C2=O)c1 (stereo unspecified) | inactive
9 | Cc1ccc(C)c(CN2C(=O)c3ccccc3S(=O)c3ccc(C(=O)N4CCOCC4)cc32)c1 (stereo unspecified) | inactive
10 | CSc1cc(C)n(-c2ccccc2C)c(=S)c1C(C)=O | inactive
11 | CC1CN(C(=S)Nc2ccc(Br)cc2Cl)CC(C)O1 (stereo unspecified) | inactive
12 | O=C(NN=C1CCC(=NNC(=O)c2cccnc2)CC1)c1cccnc1 | inactive
13 | COc1cccc(C(=O)Nc2ccc3nc4n(c(=O)c3c2)CCCCC4)c1 | 16.9 µM (active)
14 | COc1cccc(N2C(=O)C3CCCN3C2c2ccc(F)cc2)c1 (stereo unspecified) | inactive
15 | Cc1ccc(CCNC(=O)c2ccc(CNS(=O)(=O)c3ccc(C)cc3)cc2)cc1 | inactive
16 | O=C(COC(=O)Cc1ccc(Br)cc1)Nc1ccc(N2CCOCC2)cc1 | inactive
17 | COc1cc(OC)cc(-c2nc(=S)n3ccsc3n2)c1 | inactive
18 | Cc1ccc(C(=O)CNc2ccc(F)cc2)cc1 | 4.78 µM (active)
19 | Cc1cccc(OCCNC(=O)CSc2ccc(C(F)(F)F)cc2[N+](=O)[O-])c1 | inactive
20 | Cc1ccc(C(=O)OCc2nc(N)nc(Nc3ccccc3C)n2)cc1 | inactive
21 | C=CCc1cccc2cc(C(=O)OCC)c(=O)oc12 | inactive
22 | CCOc1ccccc1NC(=O)CN1CCN(S(=O)(=O)c2ccc(Br)cc2)CC1 | inactive

Row | SMILES | Potency
23 | Cc1c(/C=N\NC(=O)c2cc3ccccc3o2)c2ccccc2n1C | 9.53 µM (active)
24 | CC(C)CC(=O)NC(=S)NNC(=O)c1cccc([N+](=O)[O-])c1 | inactive
25 | O=C(NC1=NCCS1)c1ccc(Cl)s1 | 23.9 µM (active)
26 | COc1ccc(OC(C)C(=O)NCCc2nc3ccccc3[nH]2)cc1 (stereo unspecified) | inactive
27 | CCc1ccc(C(=O)COC(=O)c2ccco2)cc1 | 0.478 µM (active)
28 | COc1ccc(N2C(=O)CCC(C(=O)Nc3ccccn3)C2c2ccc(OC)c(OC)c2)cc1 (stereo unspecified) | inactive
29 | COC(=O)Cc1ccc(OCC(=O)NC2CCCC2)cc1 | inactive
30 | O=C(COC(=O)c1cccs1)NCc1cccs1 | inactive
31 | CCOC(=O)c1c(C)[nH]c(CCC(=O)NCCCN2CCN(c3cc(C)ccc3C)CC2)c1C | inactive
32 | CCOCc1nnc(NC(=O)CSc2ccc(C)cc2)s1 | inactive
33 | CCOc1ccc(-c2nnn(CC(=O)N3CCN(c4ccc(F)cc4)CC3)n2)cc1OCC | inactive
34 | S=C(c1ccc(-c2ccccc2)o1)N1CCCCC1 | 2.69 µM (active)
35 | O=C(Nc1cccc2cccnc12)c1cccc(N2C(=O)CCC2=O)c1 | 13.5 µM (active)
36 | CCc1ccccc1NC(=O)c1cc(-c2ccc3c(c2)OCO3)on1 | inactive
37 | CN(C)c1ccnc2sc(C(=O)c3ccccc3)c(N)c12 | 5.36 µM (active)
38 | CCOc1ccc(NC(=O)c2ccc(NC(=O)COC(=O)c3ccc(NC(=O)CC#N)cc3)cc2)cc1 | inactive
39 | CCCCN(C(=O)c1ccc2ccccc2c1)c1c(N)n(CCCC)c(=O)[nH]c1=O | inactive
40 | O=C(CN1C(=O)S/C(=C\c2ccccc2F)C1=O)NCCCn1ccnc1 | inactive
41 | C/C(=N\NC(N)=S)c1cccnc1 | inactive
42 | COc1ccc(NC(=O)C2C3CCC(O3)C2C(=O)O)cc1OC (stereo unspecified) | inactive
43 | O=C1C=C(c2cccc(Cl)c2)C[C@@H](c2ccc(F)cc2)C1 | inactive
44 | COc1ccc(CNC(=O)c2ccc3c(c2)nc2n3CCOC2)c(OC)c1 | inactive

Row | SMILES | Potency
45 | COc1ccc(CCNCc2c(C(=O)O)c(C)n(Cc3cccc(C)c3)c2C)cc1OC | inactive
46 | COc1ccc(N2CCN(C(=O)c3ccc4c(Cl)c5c(nc4c3)CCCC5)CC2)cc1 | inactive
47 | CCc1ccccc1N(C)C(=O)C1CCCN(c2ncnc3onc(-c4ccc(F)cc4)c23)C1 (stereo unspecified) | inactive
48 | COc1ccc2nc(NC(=O)NC3CCCCC3)sc2c1 | 9.53 µM (active)
49 | Cc1ccc(C)c(C(=O)COC(=O)Cn2[nH]c(=O)c3ccccc3c2=O)c1 | inactive
50 | Cc1ccccc1Nc1nn2c(=O)c3ccc(C(=O)NCCc4ccc(Cl)cc4)cc3nc2s1 | inactive
51 | O=C(CC(c1cccs1)N1Cc2ccccc2C1=O)Nc1ccc(F)cc1F (stereo unspecified) | inactive
52 | O=C(NC(=S)Nc1ccccc1C(=O)O)c1ccc(-c2ccc(Br)cc2)o1 | 26.9 µM (active)
53 | O=C(CNC(=O)c1ccc(Br)o1)Nc1ccccc1 | inactive
54 | Cc1c(NS(=O)(=O)c2cc(C(=O)NCCc3ccc(F)cc3)cc(Cl)c2Cl)c(=O)n(-c2ccccc2)n1C | inactive
55 | O=C(CSC(=S)N1CCOCC1)c1cc(Br)cc(Br)c1O | inactive
56 | COc1cc(-c2nn3c(-c4cccc(C)c4)nnc3s2)cc(OC)c1OC | inactive
57 | CC(C)c1ccc(C2C(C(=O)c3ccco3)=C(O)C(=O)N2CC2CCCO2)cc1 (stereo unspecified) | inactive
58 | Cc1cccc(NC(=O)COc2ccc(Br)cc2C)n1 | 3.38 µM (active)
59 | CCn1c(=O)c(=O)n(CC)c2cc(N3CCCCC3)c(NC(=O)c3ccc(Cl)cc3)cc21 | inactive
60 | COc1ccccc1N=C1SC(C)CN1C(=O)C1CCC1 (stereo unspecified) | inactive
61 | CCC1(CC)NC(=O)N(Cc2nc3ccccc3s2)C1=O | inactive
62 | Cn1nnnc1SCC(=O)N1CCN(Cc2ccccc2)CC1 | inactive
63 | C=CCN(CC=C)S(=O)(=O)c1ccc(C(=O)Nc2sc3c(c2C(N)=O)CCCCC3)cc1 | inactive
64 | Cc1ccccc1N1CC(C(=O)Nc2nnc(SCCC3OCCO3)s2)CC1=O (stereo unspecified) | inactive
65 | Cc1ccc(CN2CC(C(=O)N3CCN(S(=O)(=O)c4ccccc4)CC3)CC2=O)cc1 (stereo unspecified) | inactive
66 | CCOC(=O)c1cc(-c2ccccc2)n(CCC(=O)Nc2ccccc2CC)c1C | inactive
